SW480 rerep = inducers of DNA re-replication in SW480 colon cancer cells. Potency, µM (highest dose often 46.1 µM), for inactives: at the highest dose re-replication activation, actives largely listed as activators. 340,000 tested, 1.8% active. AID 624297. SW480 DNA re-replication, Hoechst DNA content imaging, 48 h; further: % of control where 0% means no effect; nearly all actives have a fitted effect of over 55% in size
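First, 250 cells per well were seeded. Next, compound or vehicle (23 nL) was pinned in, plates sat 48 hr at 37 C. Finally Hoechst was added for 40 min before fluorescence scanning.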
MCF10A rerep = induces DNA re-replication in MCF 10a normal breast cells; MCF 10A DNA re-replication, Hoechst nuclear intensity, 48 h; Potency, µM (doses to about 46.1 µM), without a hit: at the highest dose activity, positive = re-replication, actives largely listed as activators; 350,000 tested, 2.9% active; further: % of control where 0% means no effect; nearly all actives have a fitted effect of over 50% in size
KB-V1 cytotox = KB-V1 MDR subline cytotoxicity | KB-V1 MDR cells viability, CellTiter-Glo, 72 h | Potency, µM (doses to about 46.1 µM), actives largely listed as cytotoxic | 400,000 tested, 3.4% active; further: on the % scale 0 is the no-effect control and ±100 the full control effect; nearly all actives have a fitted effect of over 60% in size
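Following 72 h at 37 degrees C with compound, KB-V1 cell viability was read by CellTiter-Glo luminescence, medium being phenol-red-free DMEM plus 10% FBS; concentration-response parameters came from normalized, curve-fitted qHTS data.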
PINK1 modulator = changes PINK1 expression; PINK1 immunofluorescence, high-content cytometry, 24 h; Potency, µM (series often up to 76.6 µM), inactives show top-dose activation (PINK1 increase), hits mostly activators; 410,000 tested, 0.2% active; AID 624263; active means well fitted activation curve with a large enough effect; inconclusive means small, poorly fitted or top-dose-only effect; cell line not stated here; further: % of control where 0% means no effect; nearly all actives have a fitted effect of over 65% in size
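Stable cell line treated 24 h with compounds at 5 concentrations (CCCP controls), then fixed and immunostained for PINK1 plus nuclear and cell stains; PINK1 immunofluorescence quantified by laser-scanning microplate cytometry.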
KB-3-1 cytotox = KB-3-1 parental cell cytotoxicity. KB-3-1 viability, CellTiter-Glo ATP luminescence, 72 h. Potency, µM (titrated, usually from 46.1 µM), usual class: cytotoxic. 400,000 tested, 1.4% active. AID 1347075; further: on the % scale 0 is the no-effect control and ±100 the full control effect; nearly all actives have a fitted effect of over 60% in size
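Parental KB-3-1 adenocarcinoma cells in phenol-red-free DMEM with 10% FBS were pin-treated with compounds at several concentrations, incubated 72 h at 37 °C, and viability read by CellTiter-Glo luminescence; concentration-effect curves were fitted after normalization.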
* marks the source's active call; other numbers are inactive results; i = inactive; ? = inconclusive; . = not tested or not shown; [ ] = another dose, or the depositor's remark. Rows were chosen to be rich in hits. Some 6.7% of all compounds tested hit in one or more screens of this group. Unless noted, the call rests on the fitted dose curve; in most records, active means well fitted curve in the direction sought with a large enough effect; inconclusive means small, poorly fitted or top-dose-only effect, or another doubt; inactive means no such curve, though single readings can be large; an effect the other way counts as inactive or inconclusive. Potency means the concentration at half of the fitted maximal effect.

SMILES	SW480 rerep	MCF10A rerep	KB-V1 cytotox	PINK1 modulator	KB-3-1 cytotox
Cc1nc([N+](=O)[O-])c(Br)n1CC(=O)c1ccc(F)cc1	?	21µM*	i	4%	i
CCOc1cc(CNC(=O)c2ccc3c(c2)nc2n3CCCCC2)ccc1OC	.	.	i	0%	i
COc1ccccc1C=NN=C(NN=Cc1ccccc1OC)NN=Cc1ccccc1OC	?	26%	21µM*	28µM*	?
CCN(CCO)c1ccc(NC(=S)Nc2cccc(S(=O)(=O)N(C)C)c2)cc1	-2%	-1%	i	5%	i
COC(/C=C/Nc1ccc(OC)cc1)=C(C#N)C#N	0%	-8%	i	.	i
C#CNC(=O)C1(CC=C)CCNCC1	-1%	-2%	?	-1%	i
CC(C)OCCCn1c(=N)c(C(N)=S)cc2c(=O)n3ccccc3nc21	5.8µM*	9.2µM*	?	-4%	i
O=C(Nc1ccccc1F)c1ccc(COc2ccc(Cl)cc2Cl)o1	-10%	15%	i	3%	i
CCC1Oc2ccc(Cl)cc2N(CC(=O)NCCc2ccc(Cl)cc2)C1=O (stereo not drawn)	.	.	.	5%	.
O=C(O)COc1ccc(/C=C2\SC(=Nc3ccccc3)N(c3ccccc3)C2=O)cc1	2%	16%	i	0%	i
COc1cc(Cl)c(NS(=O)(=O)c2ccc3[nH]c(=O)ccc3c2)c(OC)c1	.	.	?	-3%	i
CCOC(=O)c1ccc(NC(=O)Nc2ccon2)cc1	?	1.3µM*	?	4%	0.58µM*
Cc1cc(NCCN2CCOCC2)n2nc(C)c(-c3ccc(Cl)cc3)c2n1	12%	-1%	23µM*	6%	?
O=C(NCCC(=O)N1CCN(c2ccccn2)CC1)c1ccc(Cl)cc1	-2%	-5%	i	2%	i
O=C(O)c1ccccc1Nc1ccc([N+](=O)[O-])cc1	2%	10%	?	0%	9.2µM*
Cc1ccc(NC(=O)Cn2cc(C(=O)c3ccco3)c3ccccc32)cc1	.	.	.	1%	.
CN(C)CCNC(=O)C(=O)Nc1ccc2c(c1)N(S(=O)(=O)c1cccs1)CCC2	18µM*	?	?	10%	6.5µM*
CCc1ccc2oc(C(=O)Nc3cc(Cl)ccc3OC)cc(=O)c2c1	.	.	i	1%	i
N#Cc1sc2nc(-c3ccccc3)cc(-c3ccco3)c2c1N	?	?	i	0%	i
Cc1cc(C)cc(NC(=O)CSc2ccc(-c3cccs3)nn2)c1	17%	11%	i	0%	i
O=C(Cc1c(Sc2ccccc2)c2ccccc2n1Cc1ccccc1)NCCO	11%	21µM*	i	-1%	i
CCCCCCCCN1C(=O)C(O)=C(C(C)=O)C1c1ccccn1 (stereo not drawn)	-2%	-1%	16µM*	2%	i
Cc1nn(C)c(C(=O)N2CCc3ccccc32)c1Br	0%	?	?	9%	i
CCN1C(=O)CCN(C2CCCC2)c2nc(Nc3ccc(C(=O)NC4CCN(C)CC4)cc3OC)ncc21	18%[9.22 µM]	10µM*	i	14%	9.2µM*
O=[N+]([O-])c1cccc(S(=O)(=O)N2CCN(c3nc(-c4cccs4)nc4ccccc34)CC2)c1	.	.	i	0%	i
SMILES	SW480 rerep	MCF10A rerep	KB-V1 cytotox	PINK1 modulator	KB-3-1 cytotox
CCN(CC)Cc1nc2c(c(=O)[nH]1)C1(CCCCC1)Cc1ccccc1-2	?	5.8µM*	i	?	i
COc1ccc(CCNC(=O)CSc2nc3c(c(=O)n(C)c(=O)n3C)n2C(C)C)cc1OC	-4%	-2%	i	?	i
COc1ccc(-c2oc3ncnc(NCCCN4CCOCC4)c3c2-c2ccc(OC)cc2)cc1	?	?	18µM*	-7%[38.3 µM]	i
CCN(C(=O)C1CC1)C1CCS(=O)(=O)C1 (stereo not drawn)	?	-6%	i	0%	i
Cc1cccc(C(=O)OCc2cc(=O)n3ccsc3n2)c1	.	.	i	0%	i
Cc1nc(N2CCc3ccccc3C2)[nH]c(=O)c1CCC(C)C	-7%	-6%	i	11µM*	i
CC(=O)/C(=C/N(C)C)C(=O)Nc1ccc(Cl)cc1Cl	?	18µM*	i	4%	i
COc1ccc(OC)c(CNC(=O)c2ccc(NC(=O)c3nsc4ccccc34)cc2)c1	.	.	i	0%	i
CCOC(=O)Nc1ccc2c3c(cccc13)-c1ccccc1-2	6.5µM*	?	?	4%	?
Cc1cc(N=Cc2c(O)ccc3cc(Br)ccc23)no1	-693%	13µM*	i	-4%	i
Cc1ccccc1Nc1nc(N)nc(CSc2nc3ccccc3s2)n1	-4%	23%	16µM*	3%	i
CC(C)(O)C#Cc1ccc(CNC[C@H]2O[C@@H](n3cnc4c(N)ncnc43)[C@H](O)[C@@H]2O)s1	5%	-6%	i	0%	i
COC(=O)[C@@H](Cc1c[nH]c2ccccc12)NCc1ccc(B(O)O)cc1	1.2µM*	-36%	i	1%	i
COc1ccccc1N1CCN(C(=O)c2cc(CC(C)C)on2)CC1	.	.	i	2%	i
Cc1ccc(Nc2cc(C)nc(-c3ccccc3)n2)cc1	4%	10%	i	4%	?
CC(=O)Nc1ccccc1OCC(=O)c1cc(C)n(Cc2cccs2)c1C	1%	14%	?	1%	4.6µM*
COc1cccc(C(=O)NCC(=O)OCc2cc(=O)n3c(C)csc3n2)c1	.	.	i	2%	i
CN1C/C(=C/c2ccncc2)C(=O)/C(=C/c2ccncc2)C1	23µM*	?	i	0%	i
O=C(O)CN1C(=O)C2C3CCC(C3)C2C1=O (stereo not drawn)	.	.	i	1%	?
CCCCCCCCOC(=O)C1=C(C)Nc2nnnn2C1c1cccs1 (stereo not drawn)	16%	?	15µM*	-2%	?
COc1ccc(C2C(=O)N(CCc3ccccc3)CC(=O)N2C2CCCC2)cc1 (stereo not drawn)	1%	3%	3.7µM*	-3%[38.3 µM]	i
CCn1c(SCC(=O)Nc2cccc(OC)c2)nc2ccccc2c1=O	-9%	0%	i	8%	i
CCN1/C(=C2/SC(=S)N(NC(C)=O)C2=O)Sc2ccccc21	5%	6%	i	22µM*	i
O=C(Nc1ccc(Cl)c(Cl)c1)Nc1ccon1	10µM*	12µM*	7.3µM*	?	12µM*
COc1ccc(OC)c(NC(=O)c2cccc(Cn3cc(Br)c([N+](=O)[O-])n3)c2)c1	-55%	6%	4.6µM*	3%	?
COc1cc(C(=O)NC(=S)N(CCc2ccccc2)CCc2ccccc2)cc(OC)c1OC	?	?	2.3µM*	?	?

Compound activity deposited in PubChem BioAssay by National Center for Advancing Translational Sciences (NCATS).
